The values that follow come from PubChem BioAssay.

Where “and” joins values, the source holds several entries; their conditions need not be identical. Equal entries are not always repeated. For some assays here: Entries with a potency or affinity are not part of this list. Some structures have more than one record in an assay (separate samples or runs), and their calls can disagree. Calls of active or inactive are those of the source. Unless noted, no rule for the calls is given here.

A short description of assay [1]: antimalarial activity against Dd2 strain (AID 2302;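 active = growth inhibition above 50% at the single 2 µM test dose, taken to imply half-maximal potency below 2 µM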;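 also: 0% = DMSO untreated growth and 100% = chloroquine plus artemisinin killed control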). As to conditions: P. falciparum Dd2 in RBCs, LDH growth readout, 72 h; at 2 µM; stronger effect = higher value.
The nature of assay [2]: human hepatoma cell viability loss – ATP luminescence, cytotoxicity control for P. falciparum antimalarial project, primary screen (AID 2303;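 active = inhibition above 50%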;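 also: 0% = DMSO wells and 100% = digitonin-killed cells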). The conditions noted are these: HepG2 viability, 24-48 h, at 10 µM, stronger effect = higher value.
Assay [3] addresses L-lactate dehydrogenase (Plasmodium falciparum (isolate CDC / Honduras)) (UniProt Q27743). The assay is described as follows: PfLDH activity inhibition – cell lysate, 3D7 strain, counter-screen for P. falciparum growth inhibition project (AID 2304).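 Also: 0% = vehicle and 100% = reference inhibitor.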 The conditions noted are these: P. falciparum 3D7 crude extract, LDH APAD/NBT absorbance; at 2 µM; stronger effect = higher value. In general terms: A counterscreen serves to expose hits that act by an unwanted route or on another target.

Assay [4] is described as follows: inhibition of 3D7 malaria parasite growth – strain 3D7 (AID 2306).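 Also: 0% = DMSO wells and 100% = chloroquine plus artemisinin control wells.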 As to conditions: P. falciparum 3D7 erythrocytic growth, LDH absorbance, 72 h; at 2 µM; stronger effect = higher value.
Assay [5] deals with Calcium-dependent protein kinase 1 (Plasmodium falciparum (isolate 3D7)) (UniProt P62344). The assay is described as follows: PfCDPK1 kinase inhibitors, biochemical, TCAMS library (AID 1159585; cut-off not given, nearly all actives have IC50 up to about 0.98 µM;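 also: inhibitors leave more ATP so luminescence rises with inhibition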). The conditions noted are these: recombinant PfCDPK1, Kinase-Glo ATP depletion luminescence. Background: In Kinase-Glo more light means more ATP remaining.
For assay [6], the target named is Plasmodium falciparum protein kinase 6 (PK6, PF3D7_1337100) (UniProt Q8IDW1). The assay can be described thus: PfPK6 kinase inhibitors, biochemical, TCAMS library (AID 1159586). The conditions noted are these: recombinant PfPK6, Kinase-Glo ATP depletion luminescence.
Assay [7] has as its target Protein kinase 7 (PK7), Plasmodium falciparum 3D7 (PF3D7_0213400) (UniProt Q7YTF7). The assay is described as follows: inhibition of Plasmodium PK7 catalytic activity – biochemical, TCAMS antimalarial set, Kinase-Glo luminescence (AID 1159587). The conditions noted are these: recombinant PfPK7, Kinase-Glo ATP depletion luminescence.
The target in assay [8] is Calcium-dependent protein kinase 4 (Plasmodium falciparum (isolate 3D7)) (UniProt Q8IBS5). The assay is described as follows: PfCDPK4 kinase inhibitors, biochemical, TCAMS library (AID 1159588; cut-off not given, nearly all actives have IC50 up to about 0.91 µM). The conditions noted are these: recombinant PfCDPK4, Kinase-Glo ATP depletion luminescence.
Sequence of Calcium-dependent protein kinase 4 (Plasmodium falciparum (isolate 3D7)) (Q8IBS5 whole entry, looked up): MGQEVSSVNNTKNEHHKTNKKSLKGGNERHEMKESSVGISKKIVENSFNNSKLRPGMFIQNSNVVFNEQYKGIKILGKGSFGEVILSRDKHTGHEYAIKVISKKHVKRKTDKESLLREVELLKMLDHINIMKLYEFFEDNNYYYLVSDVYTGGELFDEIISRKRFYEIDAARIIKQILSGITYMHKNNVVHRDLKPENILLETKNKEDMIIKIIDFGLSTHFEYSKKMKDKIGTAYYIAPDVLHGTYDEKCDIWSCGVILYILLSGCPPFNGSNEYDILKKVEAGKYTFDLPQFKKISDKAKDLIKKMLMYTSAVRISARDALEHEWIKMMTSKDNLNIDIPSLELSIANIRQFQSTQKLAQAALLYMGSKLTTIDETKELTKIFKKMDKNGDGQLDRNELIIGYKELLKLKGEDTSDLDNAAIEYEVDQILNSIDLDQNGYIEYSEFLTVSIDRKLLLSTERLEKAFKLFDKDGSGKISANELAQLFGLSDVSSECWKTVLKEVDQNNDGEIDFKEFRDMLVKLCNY

Sequence of Calcium-dependent protein kinase 1 (Plasmodium falciparum (isolate 3D7)) (P62344 whole entry, looked up): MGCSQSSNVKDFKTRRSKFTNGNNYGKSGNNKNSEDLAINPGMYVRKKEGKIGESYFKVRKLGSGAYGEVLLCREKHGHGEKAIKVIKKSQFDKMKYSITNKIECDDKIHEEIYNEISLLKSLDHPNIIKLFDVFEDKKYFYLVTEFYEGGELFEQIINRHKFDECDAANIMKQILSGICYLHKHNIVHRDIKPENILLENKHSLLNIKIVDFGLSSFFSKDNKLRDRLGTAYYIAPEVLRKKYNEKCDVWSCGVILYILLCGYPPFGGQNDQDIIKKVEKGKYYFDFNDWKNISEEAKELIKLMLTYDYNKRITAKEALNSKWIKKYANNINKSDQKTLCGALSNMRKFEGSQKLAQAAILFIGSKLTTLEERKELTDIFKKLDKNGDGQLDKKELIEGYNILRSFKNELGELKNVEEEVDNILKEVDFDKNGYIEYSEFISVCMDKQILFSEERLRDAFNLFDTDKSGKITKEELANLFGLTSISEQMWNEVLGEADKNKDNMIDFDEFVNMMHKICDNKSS
Sequence of L-lactate dehydrogenase (Plasmodium falciparum (isolate CDC / Honduras)) (Q27743 whole entry, looked up): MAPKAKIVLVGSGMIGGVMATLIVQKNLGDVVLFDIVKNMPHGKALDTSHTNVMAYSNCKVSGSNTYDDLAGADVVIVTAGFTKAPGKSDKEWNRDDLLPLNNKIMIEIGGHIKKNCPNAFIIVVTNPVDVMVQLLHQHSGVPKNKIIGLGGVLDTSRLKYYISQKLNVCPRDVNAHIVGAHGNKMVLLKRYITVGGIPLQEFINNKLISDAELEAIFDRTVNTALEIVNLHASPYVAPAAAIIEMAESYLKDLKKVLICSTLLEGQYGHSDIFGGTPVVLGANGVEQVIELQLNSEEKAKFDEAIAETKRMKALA
Sequence of Protein kinase 7 (PK7), Plasmodium falciparum 3D7 (PF3D7_0213400) (Q7YTF7 1-343): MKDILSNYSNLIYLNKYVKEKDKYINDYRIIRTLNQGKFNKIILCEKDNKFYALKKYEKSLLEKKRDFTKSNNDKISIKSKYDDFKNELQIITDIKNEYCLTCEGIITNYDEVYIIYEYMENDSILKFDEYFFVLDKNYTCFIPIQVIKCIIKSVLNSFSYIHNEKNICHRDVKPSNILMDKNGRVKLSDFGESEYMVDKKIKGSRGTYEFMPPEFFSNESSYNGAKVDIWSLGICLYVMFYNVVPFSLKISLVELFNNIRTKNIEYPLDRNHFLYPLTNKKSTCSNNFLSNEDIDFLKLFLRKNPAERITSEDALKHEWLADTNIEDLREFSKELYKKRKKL
Sequence of Plasmodium falciparum protein kinase 6 (PK6, PF3D7_1337100) (Q8IDW1 1-305): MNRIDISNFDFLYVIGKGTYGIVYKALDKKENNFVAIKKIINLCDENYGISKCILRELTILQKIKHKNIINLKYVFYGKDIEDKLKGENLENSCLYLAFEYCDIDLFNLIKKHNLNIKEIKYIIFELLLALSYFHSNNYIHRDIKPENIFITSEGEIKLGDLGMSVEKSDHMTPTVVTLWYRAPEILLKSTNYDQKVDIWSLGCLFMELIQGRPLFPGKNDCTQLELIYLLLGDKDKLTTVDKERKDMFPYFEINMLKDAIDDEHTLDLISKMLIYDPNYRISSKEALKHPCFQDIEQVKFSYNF

By inhibition is commonly meant the drop in the measured response relative to a control, in per cent. On to `Cc1[nH]c2ccc(NS(C)(=O)=O)cc2c1C1CCN(CC2CCN(C(=O)/C=C/c3ccc(Cl)c(Cl)c3)CC2)CC1`, for which the growth inhibition in assay [1] is 83% (active); in assay [4], 99% (active). Further, the figures for the inhibition in assay [2] and in assay [3] were 15% (inactive) and -4% (inactive), respectively. The outcome in assay [5], in assay [6], in assay [7] and in assay [8] was inactive.
Turning to `Oc1cccc(C2CCCN(CCc3c[nH]c4ccccc34)C2)c1` (configuration not stated), the growth inhibition was 40% (inactive) in assay [1] and 93% (active) in assay [4]. Further, the results for the inhibition in assay [2] and in assay [3] were 0% (inactive) and 2% (inactive), respectively. Besides, the outcome in assay [5], in assay [6], in assay [7] and in assay [8] was inactive.
`S=C(Nc1ccccc1Cl)NC1CCC(CN2CCC(c3c[nH]c4ccccc34)CC2)CC1` (configuration not stated): the figures for the growth inhibition in assay [1] and in assay [4] were 12% (inactive) and 90% (active), respectively. Besides, the inhibition in assay [2] is 31% (inactive); in assay [3], 8% (inactive). In addition, the outcome in assay [5], in assay [6], in assay [7] and in assay [8] was inactive.
With `O=C(/C=C/c1ccc(Cl)c(Cl)c1)N1CCC(CN2CCC(c3c(Br)[nH]c4ccccc34)CC2)CC1`, the growth inhibition in assay [1] is 99% (active); in assay [4], 100% (active). Moreover, the inhibition in assay [2] was 41% (inactive); in assay [3], -4% (inactive). In addition, the outcome in assay [5], in assay [6], in assay [7] and in assay [8] was inactive.
Consider `CN(C)CCCOc1ccc(CN2CCC(c3c[nH]c4ccc(NCC5CCCCC5)cc34)CC2)cc1`, for which the growth inhibition in assay [1] and in assay [4] was 99% (active) throughout. For the same compound, the inhibition in assay [2] is 58% (active); in assay [3], 3% (inactive). For the same compound, the outcome in assay [5], in assay [6], in assay [7] and in assay [8] was inactive.
For the compound `C/C=C1\CN2CC[C@H]1C[C@H]2[C@H](O)c1ccnc2ccc(OC)cc12`, the growth inhibition in assay [1] was 45% (inactive) and 61% (active); in assay [4] it was 102% (active) and 99% (active). In addition, the inhibition in assay [2] was -12% (inactive) and -9% (inactive); in assay [3] it was 4% (inactive) and -10% (inactive). The result in assay [5], in assay [6], in assay [7] and in assay [8] was inactive.
For the compound `Cc1[nH]c2ccccc2c1C1CCN(CC2CCC(NC(=O)/C=C/c3ccc(Cl)c(Cl)c3)CC2)CC1` (configuration not stated), the growth inhibition in assay [1] was 93% (active); in assay [4] it was 101% (active). The inhibition was 15% (inactive) in assay [2] and 1% (inactive) in assay [3]. Moreover, the result in assay [5], in assay [6], in assay [7] and in assay [8] was inactive.
Regarding `C[C@@H](CC1CCCCC1)NCc1ccccc1O`, the growth inhibition in assay [1] was 67% (active); in assay [4] it was 98% (active). The inhibition in assay [2] was 9% (inactive); in assay [3] it was 3% (inactive). Also, the result in assay [5], in assay [6], in assay [7] and in assay [8] was inactive.
As for `O=C(/C=C/c1ccccc1O)NC1CCC(CN2CCC(c3c[nH]c4ccccc34)CC2)CC1` (configuration not stated), the growth inhibition in assay [1] is 73% (active) and 45% (inactive); in assay [4], 101% (active) and 103% (active). Also, the inhibition in assay [2] was 11% (inactive) and 22% (inactive); in assay [3], -1% (inactive) and 5% (inactive). For the same compound, the result in assay [5], in assay [6], in assay [7] and in assay [8] was inactive.
Turning to `O=C(/C=C/c1ccc(Cl)c(Cl)c1)NCC1CCC(CN2CCC(c3c[nH]c4ccccc34)CC2)CC1` (configuration not stated), the results for the growth inhibition in assay [1] and in assay [4] were 93% (active) and 102% (active), respectively. Moreover, the inhibition was 54% (active) in assay [2] and 4% (inactive) in assay [3]. Besides, the outcome in assay [5], in assay [6], in assay [7] and in assay [8] was inactive.
For the compound `CCCCCCC(C)(C)c1cc(O)c2c(c1)OC(C)(C)c1ccncc1-2`, the values for the growth inhibition in assay [1] and in assay [4] were 99% (active) and 95% (active), respectively. The inhibition was 4% (inactive) in assay [2] and 1% (inactive) in assay [3]. Also, the result in assay [5], in assay [6], in assay [7] and in assay [8] was inactive.
Take `O=C1Nc2cccc3c2C1(CCCCN1CC=C(c2c[nH]c4ncccc24)CC1)CCC3` (configuration not stated): the growth inhibition is 80% (active) in assay [1] and 92% (active) in assay [4]. Also, the inhibition in assay [2] is 11% (inactive); in assay [3] it was -5% (inactive). In addition, the outcome in assay [5], in assay [6], in assay [7] and in assay [8] was inactive.
As for `CC[C@H]1CN2CC[C@@H]1C[C@H]2[C@H](O)c1ccnc2ccc(Cl)cc12`, the results for the growth inhibition in assay [1] and in assay [4] were 98% (active) and 100% (active), respectively. Besides, the inhibition in assay [2] was -3% (inactive); in assay [3], 2% (inactive). The result in assay [5], in assay [6], in assay [7] and in assay [8] was inactive.
Consider `COc1c(F)cc(CC(C)NCC(O)c2cccc(Cl)c2)cc1F` (configuration not stated), for which the growth inhibition in assay [1] is 86% (active); in assay [4] it was 93% (active). For the same compound, the inhibition in assay [2] and in assay [3] was 0% (inactive) in each case. Further, the result in assay [5], in assay [6], in assay [7] and in assay [8] was inactive.
As for `Oc1ccc2[nH]cc(C3=CCN(Cc4ccccc4)CC3)c2c1`, the growth inhibition in assay [1] is 67% (active); in assay [4], 94% (active). Moreover, the results for the inhibition in assay [2] and in assay [3] were 1% (inactive) and 7% (inactive), respectively. Besides, the outcome in assay [5], in assay [6], in assay [7] and in assay [8] was inactive.
`COCC(=O)N(Cc1cccc(-c2ccc(CNCCc3ccccc3)cc2)c1)C1CCN(Cc2ccccc2)CC1`: the figures for the growth inhibition in assay [1] and in assay [4] were 45% (inactive) and 93% (active), respectively. Besides, the inhibition was 44% (inactive) in assay [2] and 4% (inactive) in assay [3]. The result in assay [5], in assay [6], in assay [7] and in assay [8] was inactive.
On to `Cc1nc(-c2ccc(-c3ccc(C(=O)Nc4ccc5c(c4)C4(CCNCC4)CO5)cc3)c(C)c2)no1`, for which the growth inhibition was 15% (inactive) in assay [1] and 90% (active) in assay [4]. For the same compound, the inhibition was 37% (inactive) in assay [2] and -3% (inactive) in assay [3]. Also, the outcome in assay [5], in assay [6], in assay [7] and in assay [8] was inactive.
Take `O=C(Cc1c(-c2ccccc2)[nH]c2ccccc12)NC1CCC(CN2CCC(c3c[nH]c4ccccc34)CC2)CC1` (configuration not stated): the growth inhibition in assay [1] is 75% (active); in assay [4], 103% (active). Further, the inhibition in assay [2] was 31% (inactive); in assay [3], 1% (inactive). In addition, the outcome in assay [5], in assay [6], in assay [7] and in assay [8] was inactive.
In the case of `CN(C)c1cccc(CN2CC=C(c3c[nH]c4ccc(Cl)cc34)CC2)c1`, the growth inhibition in assay [1] is 87% (active); in assay [4] it was 93% (active). Besides, the inhibition was 40% (inactive) in assay [2] and 3% (inactive) in assay [3]. In addition, the outcome in assay [5], in assay [6], in assay [7] and in assay [8] was inactive.
